GALC G270D up = raises human GALC G270D mutant activity in cells; P54803; 145M-Twi-hGALC-G270D cells, HMU-beta-Gal fluorescence, 48 h; Potency, µM (highest dose often 57.5 µM), most hits filed as activators; hit rate 0.1% among 45,000; also: potency is read from the fitted curve at half-maximal effect; 0% is about no effect; nearly all actives have a fitted effect of over 65% in size
Target sequence (P54803 whole entry G286D): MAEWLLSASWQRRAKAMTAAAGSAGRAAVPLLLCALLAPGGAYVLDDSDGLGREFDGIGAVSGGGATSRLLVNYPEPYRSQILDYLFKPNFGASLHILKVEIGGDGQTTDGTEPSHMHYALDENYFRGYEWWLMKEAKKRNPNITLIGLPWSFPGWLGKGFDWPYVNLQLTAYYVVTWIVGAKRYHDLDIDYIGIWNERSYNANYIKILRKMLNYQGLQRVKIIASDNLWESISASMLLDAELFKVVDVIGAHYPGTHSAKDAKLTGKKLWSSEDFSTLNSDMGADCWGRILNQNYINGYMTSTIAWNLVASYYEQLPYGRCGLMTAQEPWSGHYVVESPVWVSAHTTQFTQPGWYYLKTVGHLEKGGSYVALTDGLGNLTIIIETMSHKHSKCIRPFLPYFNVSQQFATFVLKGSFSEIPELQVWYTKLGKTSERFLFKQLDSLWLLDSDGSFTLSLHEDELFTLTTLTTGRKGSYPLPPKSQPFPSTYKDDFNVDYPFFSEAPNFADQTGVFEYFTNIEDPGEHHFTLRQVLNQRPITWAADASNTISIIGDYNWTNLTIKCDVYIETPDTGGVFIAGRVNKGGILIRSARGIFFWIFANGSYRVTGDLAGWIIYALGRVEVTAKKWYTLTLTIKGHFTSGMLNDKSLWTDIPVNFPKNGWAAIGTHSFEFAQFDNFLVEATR
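qHTS, 1536-well; 145M-Twi-hGALC-G270D cells (WT line also made) in DMEM/F12 + 10% FBS; compound incubation on live cells; HMU-β-gal 0.1 mM final, pH 5.2, NaTC; carbonate stop; fluorescence increase = enhanced residual activity.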
NTMT1 inhibitor = NTMT1 methyltransferase inhibition; Q9BV86; NTMT1 MTase-Glo SAH luminescence, purified enzyme; Potency, µM (series often up to 114 µM), for inactives: top-dose activity change, negative = inhibition, usual class: inhibitors; hit rate 2.5% among 59,000;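 also: potency is read from the fitted curve at half-maximal effect; plate controls were DMSO vehicle for no effect and no enzyme for full effect; nearly all actives have a fitted effect of over 65% in size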
FH mod = Identification of activators of human fumarate hydratase by quantitative high-throughput screening; Fumarate hydratase, mitochondrial (Homo sapiens), P07954; FH coupled MDH/diaphorase resazurin fluorescence, 15 min; Potency, µM (doses to about 79.9 µM), without a hit: top-dose activity change, negative = inhibition, usual class: inhibitors; hit rate 0.22% among 54,000; also: potency is read from the fitted curve at half-maximal effect; % is scaled to controls: 0 for no effect and ±100 for the full control effect; the screen sought activators but most active calls are inhibition curves; nearly all actives have a fitted effect of over 45% in size
PTAP-TSG101 blk = blocks PTAP binding to human TSG101, validation | Q99816 | Fluorescence polarization, FITC-PTAP peptide/Tsg101, 20 min | Potency, µM (titrated, usually from 115 µM), actives largely listed as inhibitors | 44,000 tested, under 10 active | AID 1347069; also: potency is read from the fitted curve at half-maximal effect; 0% is about no effect
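Fluorescence polarization binding of Tsg101 binding domain (10 uM final) to FITC-labeled PTAP-motif peptide (50 nM final) in HEPES pH 7.5/NaCl/Tween 20/EDTA/TCEP buffer; 20 min at r.t. Actives by curve class, <25 µM, efficacy <60% inhibition.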
B2AR arrestin ag = beta-arrestin recruitment by human beta2-adrenergic receptor ligands. P07550. HTLA Tango cells, beta-arrestin recruitment, luciferase luminescence, 18 h. Potency, µM (top dose mostly 46.1 µM), actives largely listed as activators. 44,000 tested, under 10 active;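 also: potency is read from the fitted curve at half-maximal effect; 0% = DMSO and full agonism = EC100 isoproterenol or metaproterenol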
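First, Tango cells carrying beta2-AR and beta-arrestin fusions received compound up to 46 microM. After 18 hr at 37 degrees C, luciferase substrate was added for 15 minutes, then luminescence gave %Activity for curve fitting.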
GALK inh = inhibitors of human galactokinase (GALK); P51570; recombinant GALK, Kinase-Glo ATP luminescence, 1 h; Potency, µM (titrated, usually from 57.5 µM), for inactives: at the highest dose activity, negative = inhibition, hits mostly inhibitors; 44,000 tested, under 10 active; AID 1347072;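 also: plate controls were full GALK reaction for no effect and reaction lacking GALK for full effect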
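Luminescent ATP-depletion readout (Kinase-Glo Plus, 10 min) after 1 h RT reaction of 5 nM GALK, 35 uM ATP, 100 uM galactose, pH 8.0 HEPES buffer. Decreased kinase activity scored as inhibition.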
Starred values were filed as active, the others as inactive; ! = not confirmed by another sample; [ ] = remark or other dose. Only a selection was taken, and hits are over-represented in it overall. Calls follow the shape of the dose curve; as a rule, active = well fitted curve in the direction sought with a large enough effect; inconclusive = small, poorly fitted or top-dose-only effect, or another doubt; inactive = no such curve, though single readings can be large; an effect the other way counts as inactive or inconclusive.

For COc1ccc(C(=O)O)cc1Nc1nc2ccc(C)cc2n2cnnc12 the results were GALC G270D up inactive, NTMT1 inhibitor 70.8µM*, FH mod inconclusive, PTAP-TSG101 blk inactive, B2AR arrestin ag inactive and GALK inh 0.1%.
`CC(=O)N[C@@H](CC(=O)O)C(=O)N[C@@H](CCC(=O)O)C(=O)N[C@H](C(=O)N[C@@H](CC(=O)O)C(=O)Nc1ccc2c(C)cc(=O)oc2c1)C(C)C` gave NTMT1 inhibitor 7.1%[57.5 µM] and FH mod 20µM*.
Screening CCc1ccc2occ(CC(=O)Nc3c(C(=O)c4ccc(C)cc4)oc4ccccc34)c2c1 returned GALC G270D up inactive, NTMT1 inhibitor -0.3%, FH mod -4.3%, PTAP-TSG101 blk inactive, B2AR arrestin ag inactive and GALK inh -10.8%.
Screening CCOc1ccc(CCNC(=O)c2ccc3c(c2)c(C)c(C)n3C)cc1 returned GALC G270D up inactive, NTMT1 inhibitor inconclusive, FH mod 15.8µM*, PTAP-TSG101 blk inactive, B2AR arrestin ag inactive and GALK inh 2.6%.
Screening Cc1ccc(O)c([C@H](CCN(C(C)C)C(C)C)c2ccccc2)c1 returned GALC G270D up inactive, NTMT1 inhibitor inconclusive and FH mod 0.0%[53.3 µM].
`Cc1nc2c3ccccc3nc(NNC(=O)CCC(=O)N3CCN(c4cccc(C(F)(F)F)c4)CC3)n2n1` gave GALC G270D up inactive, NTMT1 inhibitor 3.1%, FH mod 11.6%, PTAP-TSG101 blk inactive, B2AR arrestin ag inactive and GALK inh -1.4%.
CCN(CC)CCCCNc1nc2cc(Cl)c(Cl)cc2nc1-c1ccc(-c2cccs2)s1 was read as NTMT1 inhibitor 20µM*! and FH mod 6.5%[53.3 µM].
`CC1=CC(=O)c2ccccc2C1=O` gave GALC G270D up inactive, NTMT1 inhibitor inconclusive and FH mod inconclusive.
`CCCS(=O)c1ccc2nc(NC(=O)OC)[nH]c2c1` (stereo unspecified) gave GALC G270D up inactive, NTMT1 inhibitor 50.1µM*! and FH mod 5.7%.
Screening CC(=O)c1cc2c(o1)C(=O)c1ccccc1C2=O returned NTMT1 inhibitor 31.4%.
Screening NC(=O)c1cccc(-c2cnc3c(O)ccc(C(=O)O)c3c2)c1 returned NTMT1 inhibitor 12.2%.
`O=C(Nc1cc(Oc2cc(F)c(NC(=O)C3(C(=O)Nc4ccc(F)cc4)CC3)cc2F)ccn1)C1CC1` gave NTMT1 inhibitor 20.9% and FH mod -2.0%.
CN1CCC[C@@H]1c1cccnc1 was read as GALC G270D up inactive, NTMT1 inhibitor 15.8µM* and FH mod 6.0%[53.3 µM].
`O=C(Nc1cccc(Cl)c1)C(Cc1ccccc1)n1cccc1` (stereo unspecified) gave GALC G270D up inactive, NTMT1 inhibitor 6.8%, FH mod inconclusive, PTAP-TSG101 blk inactive, B2AR arrestin ag inactive and GALK inh -2.7%.
`CCOC(=O)c1nnc(N[S+](=O)([O-])c2ccc(NC(=O)Cc3ccc(Cl)c(Cl)c3)cc2)s1` gave NTMT1 inhibitor 79.4µM*.
O=C(Nc1ccc(-n2ccnc2)c(F)c1)Nc1nnc(-c2ccncc2)s1 was read as NTMT1 inhibitor -7.8%.
For Oc1ccc(O)cc1 the results were GALC G270D up inactive, NTMT1 inhibitor 35.5µM* and FH mod 3.55µM*.
COc1cc(F)c(C(C)C)cc1-c1ccc(C(F)(F)F)cc1CN1C(=O)OC(c2cc(C(F)(F)F)cc(C(F)(F)F)c2)C1C (stereo unspecified) was read as NTMT1 inhibitor 4.9%[57.5 µM] and FH mod 2.2%.
Screening CCCCN(C)C(=O)Cn1nc(-c2cncnc2)ccc1=O returned NTMT1 inhibitor 4.1%.
For N#C/C(=C\c1ccc(-c2ccc(C(=O)O)cc2)o1)C(=O)Nc1ccccc1C(=O)O the results were GALC G270D up inactive, NTMT1 inhibitor 1.6%, FH mod 14.1µM*, PTAP-TSG101 blk inactive, B2AR arrestin ag inactive and GALK inh inconclusive.
`CC(C)C(=O)Oc1ccc(CO)cc1[C@H](CCN(C(C)C)C(C)C)c1ccccc1` gave NTMT1 inhibitor 21.5µM*! and FH mod inconclusive.
COc1ccc(NC(=O)c2cnn3c(C)cc(C)nc23)cc1 was read as NTMT1 inhibitor 2.5%.
For O=C(CN1C(=O)C2(SCC(=O)N2c2ccccc2)c2ccccc21)NCc1ccccc1 (stereo unspecified) the results were GALC G270D up inactive, NTMT1 inhibitor 89.1µM*, FH mod -10.4%, PTAP-TSG101 blk inactive, B2AR arrestin ag inactive and GALK inh -0.7%.
O=[N+]([O-])c1ccccc1NCc1ccc(O)c2ncccc12 was read as NTMT1 inhibitor -4.9%.
For COc1cnc(-c2ccc(Cn3c(CC(C)(C)C(=O)O)c(SC(C)(C)C)c4cc(OC[C@@H]5Cc6ccccc6N5C(C)=O)ccc43)cc2)nc1 the results were NTMT1 inhibitor 12.1%[29.8 µM] and FH mod inconclusive.
For C/C=C(\C)[C@@H]1C(C)=C[C@@H]2[C@H]([C@@H]1/C=C/C=C/C(=O)O)[C@@H](C)CC[C@@H]2O the results were NTMT1 inhibitor 4.4%[29.8 µM] and FH mod 7.6%[53.3 µM].
For CC(=O)OCC(Cc1ccccc1)NC(=O)C(Cc1ccccc1)NC(=O)c1ccccc1 (stereo unspecified) the results were NTMT1 inhibitor -5.9%[29.8 µM] and FH mod 4.5%[53.3 µM].
Cc1cc(C)cc(NC(=O)c2cc(S(=O)(=O)N3CCC(C)CC3)cn2C)c1 was read as GALC G270D up inactive, NTMT1 inhibitor 89.1µM*, FH mod 3.4%, PTAP-TSG101 blk inactive, B2AR arrestin ag inactive and GALK inh -0.8%.
Screening [2H]C([2H])(Nc1nc(-c2ccccc2C([2H])(C([2H])([2H])[2H])C([2H])([2H])[2H])ncc1C)c1ccc(-n2ccnn2)cc1 returned NTMT1 inhibitor 10.6%.
For CCC[C@H](NC(=O)[C@@H]1[C@H]2CCC[C@H]2CN1C(=O)[C@@H](NC(=O)[C@@H](NC(=O)c1cnccn1)C1CCCCC1)C(C)(C)C)C(=O)C(=O)NC1CC1 the results were NTMT1 inhibitor 44.7µM*.
For CCc1c(C(=O)NNC(=O)[C@@H](O)c2cc(F)cc(F)c2)ccc(O)c1C the results were NTMT1 inhibitor 17.5% and FH mod 0.6%.
CC[C@H](c1ccc(O)cc1)[C@@H](CC)c1ccc(O)cc1 was read as GALC G270D up inactive, NTMT1 inhibitor 11.2µM* and FH mod -26.6%[53.3 µM].
